The record followed here is PubChem BioAssay AID588391 (Broad Institute, 2011).

The whole screen tested about 350,000 compounds, of which about 180 (0.051%) were called active.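 How the source made its calls: active means mean inhibition across replicates of 30% or more, whatever share of single replicates reach that level; inconclusive means mean inhibition below 30% while every single replicate reaches 30%; inactive means the rest.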 For the sample, actives were picked, then their nearest neighbours and some compounds at random.

The target in this test is Protein disulfide-isomerase (Homo sapiens) (UniProt P07237). The test can be described thus: blockers of PDI-driven insulin aggregation – biochemical, turbidity, single point, plate reader, primary screen (AID 588391).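 Further: absorbance from insulin aggregation driven by PDI reduction with DTT.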 Conditions: A650, 90 min, at 10 µM, active compounds read high.
Sequence of Protein disulfide-isomerase (Homo sapiens) (P07237 whole entry, looked up): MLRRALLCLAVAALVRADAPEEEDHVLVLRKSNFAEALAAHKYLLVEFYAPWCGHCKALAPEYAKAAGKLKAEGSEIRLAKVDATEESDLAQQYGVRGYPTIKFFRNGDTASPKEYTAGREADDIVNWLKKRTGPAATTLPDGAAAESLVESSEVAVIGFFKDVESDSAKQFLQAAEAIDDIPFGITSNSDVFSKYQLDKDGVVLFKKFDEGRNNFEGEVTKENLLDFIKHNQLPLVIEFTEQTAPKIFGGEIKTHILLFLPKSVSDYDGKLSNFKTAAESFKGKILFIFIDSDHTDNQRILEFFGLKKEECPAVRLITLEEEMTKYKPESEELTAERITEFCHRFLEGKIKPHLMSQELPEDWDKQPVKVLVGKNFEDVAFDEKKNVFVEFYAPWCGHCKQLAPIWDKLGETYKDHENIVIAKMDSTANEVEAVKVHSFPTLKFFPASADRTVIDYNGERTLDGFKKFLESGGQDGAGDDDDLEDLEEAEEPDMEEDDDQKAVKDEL
What is called inhibition is the change of the read-out against control, counted positive when it falls. For `COc1cccc(CNc2nc(NCc3ccccc3OC)nc3ccsc23)c1`, the inhibition is -20.9% (inactive).
For `CCCNC(=O)C1(C)CCN(C(=O)c2ccccc2OC(F)(F)F)C1` (stereo not drawn), the inhibition was 12.9% (inactive).
Next, `CCCS(=O)(=O)NC(=O)C1(C)CCN(C(=O)c2sccc2C)C1` (stereo not drawn): 4.32% (inactive).
Next, `CCOC(=O)c1c(-c2ccccc2)oc2ccc(OCC(=O)NN)cc12`: -2.38% (inactive).
Turning to `Cc1nc2c(OCc3ccc(Cl)cc3)cccn2c1N(C)Cc1cccs1`, the inhibition is -1.78% (inactive).
The value for `CNc1cncc(-c2ccc(NS(C)(=O)=O)cc2)n1` was -0.527% (inactive).
On to `CN(C)CCNC(=O)c1ccc(-c2cn3c(-c4ccc(Oc5ccccc5)cc4)cnc3cn2)cc1`, for which the inhibition is -1.11% (inactive).
Next, `Cc1ccc(Cn2c(C)c(C(=O)NCc3ccccc3C(F)(F)F)sc2=O)cc1`: -2.82% (inactive); `CCc1nc2c(OCc3ccc(C(F)(F)F)cc3)cccn2c1N(C)C(=O)CC(C)C`: -3.58% (inactive).
Next, `CCNC(=O)C1CCCN(C(=O)c2cc(F)ccc2C)CC1` (stereo not drawn): -2.55% (inactive).
Next, `COc1ccc(C(NC(=O)C2CCN(CCCc3ccccc3)CC2)c2cccs2)cc1` (stereo not drawn): -3.76% (inactive); `CCN(CCN(C)C)C(=O)c1ccc2nc(C)c(N(C)C(=O)CCc3ccccc3)n2c1`: 5.52% (inactive).
With `CC1(C(=O)Nc2cccc3c2CCCC3)CCN1C(=O)C1(c2ccccc2)CC1` (stereo not drawn), the inhibition was -0.663% (inactive).
The value for `Cc1cc(C)n2nc(CNS(=O)(=O)c3c(F)c(F)c(F)c(F)c3F)nc2n1` was 127% (active).
As for `COc1ccccc1CNC(=O)c1cc(-c2cc(F)ccc2OC)n[nH]1`, the inhibition is -13.3% (inactive).
The value for `COc1ccc(S(=O)(=O)NC(=O)C2(C)CCN2C(=O)c2ccccc2CCc2ccccc2)cc1` (stereo not drawn) was -21.5% (inactive).
Next, `CC(=O)c1cccc(-c2cnc3c(NC=O)cc(-c4ccccc4Oc4ccccc4)cn23)c1`: -15.6% (inactive); `CC(=O)Nc1cccc(-c2cc(NC(C)=O)c3ncc(-c4ccccc4)n3c2)c1`: 0.99% (inactive).
The value for `COc1ccc(C(C)(NC(C)=O)c2nc(-c3ccc(S(C)(=O)=O)cc3)cs2)cc1` (stereo not drawn) was 4.43% (inactive); that for `CC1(C(=O)Nc2cccc3c2CCCC3)CCN1C(=O)CCc1ccc(Cl)cc1Cl` (stereo not drawn) was -3.08% (inactive); that for `COc1ccc(CNC(=O)c2ccc(-c3cccnc3)c3ccoc23)cc1OC` was -14.5% (inactive).
For `CC(C)Cn1cc(-c2cncc3nccn23)cn1`, the inhibition is -0.067% (inactive).
As for `COc1cccc(CNc2nc3cc(-c4csc5ccccc45)sc3c(=O)n2C)c1`, the inhibition was -2.68% (inactive).
The value for `O=C(O)c1ccccc1-c1cccc2nncn12` was 9.27% (inactive); that for `COc1ccc(CC(N)c2csc(NC(=O)Cc3ccccc3)n2)cc1` (stereo not drawn) was 8.14% (inactive); that for `CC1(C(=O)NCc2cccc3ccccc23)CCN1Cc1ccc(-c2ccccc2)o1` (stereo not drawn) was -7.12% (inactive).
With `Cc1nc(C(F)(F)F)ccc1C(=O)N1CCC1(C)C(=O)NS(=O)(=O)c1ccc(F)cc1F` (stereo not drawn), the inhibition was -2.79% (inactive).
The value for `OC[C@H]1O[C@@H](c2nc(-c3nc(-c4ccc(F)cc4)no3)cs2)[C@H](O)[C@@H](O)[C@H]1O` was 9.06% (inactive); that for `COc1ccc(C(C)(O)c2nc(-c3cc(F)cc(F)c3)cs2)cc1` (stereo not drawn) was -18.6% (inactive).
The value for `CCCOc1ccc(F)cc1-c1cc(C(=O)Nc2ccc(F)cc2)[nH]n1` was 5.38% (inactive); that for `NC(Cc1ccc(F)cc1)c1csc(Nc2nncc3ccccc23)n1` (stereo not drawn) was -3.01% (inactive).
The value for `CCN(CC)c1ncnc2c1ncn2[C@H]1CN(Cc2cccs2)C[C@@H](CO)O1` was 5.5% (inactive); that for `CCNC(=O)C1CCCN(C(=O)c2ccc(OC)cc2OC)CC1` (stereo not drawn) was -2.37% (inactive).
For the molecule `COc1cc(NC(=O)c2cc(-c3ccc(F)cc3OC(C)C)n[nH]2)cc(OC)c1OC`, the inhibition is -4.94% (inactive).
The value for `CCc1nc2ccc(C(=O)Nc3ccc(OC)c(OC)c3)cn2c1N(C)C(=O)c1cccc(OC)c1` was 10.6% (inactive); that for `COc1ccc(-c2cc3nc(NCCOc4ccccc4)ccn3n2)cc1` was 8.41% (inactive); that for `Cc1ccc(CNC(=O)Nc2nnc([C@H]3C[C@H](O)[C@@H](CO)O3)s2)cc1` was -0.839% (inactive).
With `CCc1ccc2c(c1)NC(=O)C2(C)Cc1ccc(OC(F)(F)F)cc1` (stereo not drawn), the inhibition was 8.05% (inactive).
Next, `Cc1nc(C(F)(F)F)ccc1C(=O)N1CCC1(C)C(=O)NS(=O)(=O)c1ccccc1` (stereo not drawn): -40% (inactive).
Next, `Cc1ccccc1Cn1c(C)c(C(=O)NCc2cccc(C(F)(F)F)c2)sc1=O`: -0.337% (inactive); `CCNC(=S)Nc1ccc2c(c1)c(=O)n(C)n2Cc1ccc(Cl)cc1`: 7.91% (inactive).
Turning to `Oc1cccc2cc(-c3ccncc3)cnc12`, the inhibition is -15.1% (inactive).
Next, `CCNC(=O)C1(C)CCN(Cc2ccc(C(=O)OCC)o2)C1` (stereo not drawn): 8.45% (inactive).
The value for `COCCNc1ncnc2c1ncn2[C@H]1CN(Cc2ccc(OC)cc2)C[C@@H](CO)O1` was -0.829% (inactive); that for `CC1(C(=O)NS(=O)(=O)c2ccc3ccccc3c2)CCN1C(=O)C1(c2ccc(Cl)cc2)CCC1` (stereo not drawn) was 8.48% (inactive); that for `OC(c1ccc(F)cc1)c1ncc(-c2cccc(C(F)(F)F)c2)[nH]1` (stereo not drawn) was -1.07% (inactive).
Next, `CC1(Oc2ccccc2-c2ccno2)CCN(Cc2ccc(-c3ccccc3)o2)C1` (stereo not drawn): 15.2% (inactive).
For `Cc1ccc(CC2(C)C(=O)Nc3ccc(OC(F)(F)F)cc32)cc1` (stereo not drawn), the inhibition was 5.49% (inactive).
The value for `COc1ccc(Br)c(Cn2c(C)c(C(=O)NCc3cccs3)sc2=O)c1` was 6.08% (inactive); that for `Cc1ccc(Sc2ccc(NC(=O)c3ccc(F)cc3)cc2C#N)cc1` was 1.62% (inactive).
The value for `COc1cccc(C(O)c2ncc(-c3ccc4ccccc4c3)[nH]2)c1` (stereo not drawn) was 7.38% (inactive).
Next, `CCOc1cc(N2CCOCC2)c(OCC)cc1NC(=O)c1ccc(C)s1`: -4.12% (inactive).
Regarding `CC1(Cc2ccccc2C#N)C(=O)Nc2ccc(-c3ccc4[nH]ccc4c3)cc21` (stereo not drawn), the inhibition was 7.54% (inactive).
As for `CC(=O)Nc1cccc(-c2ccnc3c2CC(C)(C(=O)NCc2ccco2)O3)c1` (stereo not drawn), the inhibition is 2.4% (inactive).
Next, `O=C(NCc1cccc(C(F)(F)F)c1)c1ccc2sc(COCCO)nc2c1`: -1.75% (inactive).
The value for `CCc1nc2ccc(C(=O)NC3CCN(Cc4ccccc4)CC3)cn2c1N(CC)CCOC` was -3.56% (inactive); that for `OC(c1ccc(Cl)cc1)c1ncc(-c2ccc(Cl)cc2)[nH]1` (stereo not drawn) was -6.36% (inactive).
The value for `CCNC(=O)C1(C)CCN(C(=O)c2ccccc2)C1` (stereo not drawn) was -56.1% (inactive); that for `CCOC(=O)c1[nH]c2ccc(OC)cc2c1NC(=O)N1CCOCC1` was -4.02% (inactive); that for `CC=CCn1c(SCCCc2ccccc2)nc2c1c(=O)[nH]c(=O)n2C` was 8.5% (inactive).
With `CC(=O)c1ccc(-c2cnc3c(NC=O)cc(-c4cccc(NS(C)(=O)=O)c4)cn23)cc1`, the inhibition was 16.7% (inactive).
For `CC1(C(=O)NS(=O)(=O)c2cccc(OC(F)F)c2)CCN1C(=O)C1CC1` (stereo not drawn), the inhibition is -4.8% (inactive).
Next, `NC(Cc1ccccc1)c1csc(Nc2cc(Oc3ccccc3)ncn2)n1` (stereo not drawn): 0.811% (inactive).
The value for `COc1ccc(OC)c(NC(=O)C2(C)CCN2C(=O)Cc2ccccc2)c1` (stereo not drawn) was 0.456% (inactive).
The value for `COc1ccccc1CNC(=O)c1cc(-c2cc(Cl)ccc2C)n[nH]1` was -1.01% (inactive); that for `CS(=O)(=O)c1cccc(-c2ccc3nncn3c2)c1` was 1.16% (inactive); that for `CC(C)(C)c1ccc(S(=O)(=O)NC(=O)C2(C)CCN2C(=O)CC2CC2)cc1` (stereo not drawn) was 4.79% (inactive).
Consider `COc1cccc(-c2ccc3c(c2)N(Cc2ccccc2OC)C(=O)C(C)S3)c1` (stereo not drawn), for which the inhibition is 0.226% (inactive).
For the molecule `O=C(CCc1ccc(O)cc1)NN=Cc1cc(Br)ccc1O`, the inhibition was 44.5% (active).
The value for `CCN(CC)C(=O)C1CCCN(Cc2cccc(Cl)c2)C1` (stereo not drawn) was -5.23% (inactive); that for `CCCNC(=O)C1(C)CCN(Cc2csc(-c3ccc(Cl)cc3)n2)C1` (stereo not drawn) was 14.3% (inactive).
`Cc1cccc(-c2cnc(C(O)c3cc(C)cc(C)c3)[nH]2)c1` (stereo not drawn): the inhibition was 8.93% (inactive).
The value for `Cc1ccc(NS(=O)(=O)c2cc3c(cc2Br)NC(=O)CO3)cc1C` was -4.51% (inactive); that for `CC1(Cc2cccc(C#N)c2)C(=O)Nc2ccc(-c3cccc(C(F)(F)F)c3)cc21` (stereo not drawn) was 10.6% (inactive); that for `O=C(Nc1ccc(N2CCOCC2)cc1)c1cccc2c(-c3ccc(F)c(F)c3)coc12` was 6.12% (inactive).
Next, `Cc1nc2c(OCC(=O)C(C)(C)C)cccn2c1N(C)Cc1cccs1`: -1.4% (inactive).
The value for `CCCNC(=O)c1cc(C2CCCCN2C(=O)OC)on1` (stereo not drawn) was 5.56% (inactive); that for `Cn1c(Nc2ccc(F)cc2)nc2cc(-c3ccsc3)sc2c1=O` was -4.93% (inactive).
Consider `COc1ccc(-c2cc(NC(C)=O)c3ncc(-c4cc(OC)c(OC)c(OC)c4)n3c2)cn1`, for which the inhibition was -21.1% (inactive).
Regarding `Cc1nc2c(OCc3cccc(Cl)c3)cccn2c1N(C)CC1CC1`, the inhibition is 4.97% (inactive).
As for `CC(=O)Nc1ccc(C=CC(=O)c2ccc([N+](=O)[O-])cc2)cc1`, the inhibition was -14.3% (inactive).
The value for `CCc1nc2ccc(C(=O)Nc3cccc(OC)c3)cn2c1N(CCC(C)C)CCN(C)C` was 7.59% (inactive).
Next, `CCCCC(=O)N(C)c1c(CC)nc2c(OCc3ccc(Cl)cc3Cl)cccn12`: -3.52% (inactive); `O=C(NCCO)c1cccc(-c2cccc3nccn23)c1`: -96.6% (inactive); `Cc1cc(O)ccc1-c1cc(C(=O)NCc2cc(C(F)(F)F)cc(C(F)(F)F)c2)[nH]n1`: -11.3% (inactive).
The value for `CC(=O)Nc1ccc(CNc2nc(NCCN(C)C)nc3cc(-c4ccccc4)sc23)cc1` was -1.45% (inactive).
On to `COc1ccc(-c2csc(C(O)c3cccc(Cl)c3)n2)cn1` (stereo not drawn), for which the inhibition is 8.11% (inactive).
Next, `CC(C)c1cccc(-c2csc(C(O)c3ccccc3)n2)c1` (stereo not drawn): 4.52% (inactive).
